Compound activity as filed in PubChem.
ELG1 genotoxic: genotoxicity induction in ELG1-luciferase HEK293T cells | HEK293T ELG1-luciferase reporter, luminescence, 16 h | Potency, µM (highest dose often 46 µM), for the others: at the highest dose activity change, positive = activation, hits mostly activators | actives 1.3% (n = 330,000) | AID 504466; further: % of control where 0% means no effect; nearly all actives have a fitted effect of over 60% in size
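Reporter readout depends on ELG1 protein level, which increases with genetic stress. After 16 hr compound exposure at 37 °C, luciferase activity was quantified using ONE-Glo.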
Rab9 prom act: activates the Rab9 promoter. actives 2.8% (n = 320,000). Potency, µM (highest dose often 9.22 µM), without a hit: at the highest dose activation, negative = inhibition, hits mostly activators. AID 485297. Huh7 Rab9 promoter-luciferase reporter, luminescence, 24 h; further: % of control where 0% means no effect; nearly all actives have a fitted effect of over 60% in size
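Huh7 cells stably carrying Rab9 promoter–luciferase reporter, plated 1500 cells/well, compound added after 2 h and incubated 24 h at 37 °C; luciferase luminescence then read after 10 min with detection reagent.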
NPC1 promoter act: activators of NPC1 promoter; actives 2.4% (n = 320,000); Potency, µM (top dose mostly 9.22 µM), inactives show at the highest dose activation, usual class: activators; Huh7 NPC1 promoter luciferase reporter, 24 h; further: % of control where 0% means no effect; nearly all actives have a fitted effect of over 60% in size
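Readout is luciferase luminescence, reflecting NPC1 promoter activation in stably transfected Huh7 cells after 24 h compound exposure at 37 °C in reduced-serum medium with 10% FBS.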
Luc counter: Kinase-Glo luciferase inhibition (counter-screen) | actives 0.28% (n = 200,000) | AID 1379 | Potency, µM (highest dose often 38.3 µM), inactives show top-dose activity change, negative = inhibition, most hits filed as inhibitors | Kinase-Glo luciferase, ATP luminescence, 8 min; further: on the % scale 0 is the no-effect control and ±100 the full control effect; nearly all actives have a fitted effect of over 60% in size
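Inhibition of Kinase-Glo luciferase light generation was assessed at 10 uM ATP in pH 7.2 imidazole buffer, with luminescence measured after eight minutes at ambient temperature.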
SMN2 splice up: SMN2 splice variant enhancement | actives 2.8% (n = 210,000) | AID 1458 | HEK293 SMN2-luciferase splicing reporter, luminescence, 30-36 h | Potency, µM (titrated, usually from 46.1 µM), inactives show top-dose activity change, positive = activation, actives largely listed as activators; further: % of control where 0% means no effect; nearly all actives have a fitted effect of over 55% in size
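HEK293 cells carry an SMN2 […]–luciferase reporter in which exon 7 inclusion puts luciferase in frame. Cells were plated 10-12 h before compound addition, then incubated 30-36 h at 37C. ONE-Glo luminescence was read; sodium butyrate at 4.5 mM final served as control.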
FLuc counter: counter-screen for miR-21 project: firefly luciferase inhibitors or activators; purified FLuc, Km substrates, luminescence inhibition; P08659; Potency, µM (highest dose often 57.5 µM), for inactives: at the highest dose activity change, negative = inhibition, actives largely listed as inhibitors; actives 6.9% (n = 360,000);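 further: plate controls were vehicle for no effect and reference inhibitor for full effect; nearly all actives have a fitted effect of over 55% in size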
Target sequence (P08659 whole entry, looked up): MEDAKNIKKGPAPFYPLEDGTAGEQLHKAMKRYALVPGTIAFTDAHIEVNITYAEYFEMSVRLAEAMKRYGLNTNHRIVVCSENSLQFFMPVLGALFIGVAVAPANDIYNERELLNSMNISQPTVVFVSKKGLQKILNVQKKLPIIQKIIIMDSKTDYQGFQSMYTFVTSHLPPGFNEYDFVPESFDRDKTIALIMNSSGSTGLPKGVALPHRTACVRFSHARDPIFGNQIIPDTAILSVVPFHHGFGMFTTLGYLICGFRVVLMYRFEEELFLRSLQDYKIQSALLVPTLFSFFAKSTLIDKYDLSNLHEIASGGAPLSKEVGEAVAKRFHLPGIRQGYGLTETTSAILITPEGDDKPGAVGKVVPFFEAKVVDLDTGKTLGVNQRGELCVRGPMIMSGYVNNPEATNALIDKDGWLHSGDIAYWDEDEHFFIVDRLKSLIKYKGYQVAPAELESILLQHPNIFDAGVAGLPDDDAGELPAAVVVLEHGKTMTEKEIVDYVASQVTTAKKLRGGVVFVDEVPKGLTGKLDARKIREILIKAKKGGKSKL
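Biochemical qHTS of compounds, final roughly 60 µM downward over six points, against 10 nM purified firefly luciferase using Km concentrations of substrates (10 uM D-luciferin, 10 uM ATP) in Tris acetate pH 7.5 buffer; luminescence output.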
Active calls of the source: *; u = inconclusive; x = not tested or not shown. A selection: hits, their analogues and other compounds. The true share with any hit is near 7.5%. The call rests on the fitted dose curve; in most records, active means well fitted curve in the direction sought with a large enough effect; inconclusive means small, poorly fitted or top-dose-only effect, or another doubt; inactive means no such curve, though single readings can be large; an effect the other way counts as inactive or inconclusive. Potency means the concentration at half of the fitted maximal effect.

SMILES	ELG1 genotoxic	Rab9 prom act	NPC1 promoter act	Luc counter	SMN2 splice up	FLuc counter
O=C(COc1cccc(NC(=O)c2cccc([N+](=O)[O-])c2)c1)c1ccc(F)cc1	-14%	0%	-2%	3%	-70%	u
COc1cc(/C=N/Nc2ccc(S(N)(=O)=O)cc2[N+](=O)[O-])cc(OC)c1O	3%	-4%	2%	x	x	u
Cc1nn(-c2ccccc2)c(Cl)c1/C=N/NC(=O)c1ccccc1NS(=O)(=O)c1cccs1	-2%	0%	0%	26%	-36%	12µM*
NNC(=O)c1cccc(COc2ccccc2Br)c1	u	0.89µM*	0.35µM*	-4%	13µM*	7.6µM*
Cc1oc(-c2ccccc2Cl)nc1CS(=O)CC(=O)N1CCN(c2cccc(C(F)(F)F)c2)CC1 (configuration not stated)	x	x	x	x	x	-2%
Clc1ccccc1N/N=C/c1ccc2c(c1)OCO2	u	2.8µM*	2.8µM*	-25%	20µM*	11µM*
CCc1ccc(NC(=O)c2cc(-c3ccco3)on2)cc1	12%	2%	3%	-2%	12%	2.4µM*
COc1ccc(/C=c2\s/c(=C/C(=O)c3ccc(C)cc3)[nH]c2=O)cc1OC	-4%	3%	-1%	0%	-13%	11µM*
O=C(NCc1cccs1)c1cc(-c2cccs2)on1	u	3.5µM*	3.5µM*	-4%	u	u
Fc1ccccc1CSc1nnc(-c2ccccc2)o1	8.2µM*	3.2µM*	2.5µM*	-3%	35µM*	4.8µM*
Cc1noc(C(=O)Nc2ccc3c(c2)OCO3)c1Cl	u	4µM*	u	-12%	u	19µM*
O=C(COc1ccccc1)OCc1cc(-c2ccco2)on1	1%	-5%	-3%	x	x	-17%
CCN(CC)C(=O)c1sc(NC(=O)c2ccncc2)c(C(=O)OC)c1C	-1%	-4%	-3%	1%	-11%	-2%
CC(C)NC(=O)c1cc(-c2ccc(Br)cc2)on1	u	1.6µM*	1.4µM*	-4%	20µM*	2.7µM*
COc1ccc(N2CCN(C(=O)c3cc(=O)c4cc(C)ccc4o3)CC2)cc1	0%	-1%	-3%	x	x	1%
Cc1cc(C)cc(NC(=O)N2CCc3ccccc3C2)c1	u	u	u	x	x	19µM*
N#C/C(=C\c1ccc(O)cc1)c1nc2ccccc2o1	u	u	u	x	x	11µM*
Cc1cc(=O)n2nc(N3CCC(C(=O)NCc4cccc(Cl)c4)CC3)sc2n1	8%	-2%	-6%	x	x	3%
COc1cc(SC)ccc1C(=O)Nc1ncc(Cl)cc1Cl	u	1.6µM*	4µM*	-1%	13µM*	2.4µM*
CC(C)(C)c1ccc(/C=C2\SC(=O)N(CCNC(=O)c3cccc(S(=O)(=O)N4CCOCC4)c3)C2=O)cc1	u	0.89µM*	0.71µM*	-2%	-53%	0.54µM*
COc1cccc(/C=N/Nc2cc(-n3nc(C)cc3-c3ccccc3)ncn2)c1O	-11%	-44%	-32%	2%	-107%	13%
Nc1ccc(C(=O)OCCc2ccccc2)cc1	u	3.2µM*	3.5µM*	x	x	0.6µM*
CN(C)S(=O)(=O)c1cccc(NC(=O)COc2ccccc2C(=O)NCc2ccccc2)c1	-2%	-2%	4%	x	x	2%
O=C(O)c1ccc(-c2ccc(/C=c3/sc4nc5ccccc5n4c3=O)o2)cc1Cl	0%	12%	5%	x	x	19µM*
CCn1c(SCC(=O)Nc2ccc(C(C)=O)cc2)nc2c([nH]c3ccccc32)c1=O	16µM*	19%	-1%	x	x	3%
SMILES	ELG1 genotoxic	Rab9 prom act	NPC1 promoter act	Luc counter	SMN2 splice up	FLuc counter
Cc1cccc(-c2cc3nc4c(c(NCc5ccco5)n3n2)CCCC4)c1	8%	3.2µM*	u	-3%	24%	11µM*
O=C(Nc1nnc(-c2ccncc2)o1)c1cccc(N2C(=O)CCC2=O)c1	1%	0%	-2%	2%	-14%	-19%
COc1ccc(NC(=S)Nc2cc(C)ccn2)c(OC)c1	u	u	u	0%	11µM*	2.7µM*
CCn1c(SCC(=O)N/N=C/C=C/c2ccco2)nnc1-c1ccccc1	1%	-7%	-5%	1%	-41%	u
Cc1cc(N2CCN(C)CC2)nc2ccc(NC(=O)CCC(=O)NCCc3ccc(Cl)cc3)cc12	0%	-9%	0%	x	x	-2%
COc1cc(S(=O)(=O)N2CC(=O)Nc3ccccc32)ccc1NC(C)=O	1%	1%	5%	x	x	-1%
O=C(O)c1ccc(S(=O)(=O)c2ccc(Sc3ccc(C(=O)O)c(C(=O)O)c3)cc2)cc1	0%	-8%	-7%	3%	13%	11µM*
Cc1cccc(NC(=O)/C(C#N)=C/c2ccc(Cl)cc2)n1	-3%	0%	1%	x	x	2.4µM*
Cc1sc(NC(=O)c2ccco2)nc1-c1ccc2c(c1)CC(C)N2C(=O)C1CC1 (configuration not stated)	-31%	12%	-1%	2%	-38%	19µM*
C=CCn1c2ccccc2c(=O)c2cc(C#Cc3ccsc3)ccc21	10%	21%	16%	x	x	0.67µM*
Cc1ccc(-c2nc(CN(Cc3cnn(C)c3)C(C)C)c(C)o2)o1	2%	-9%	0%	3%	x	-3%
COCc1cc(=O)[nH]c(N2CCN(Cc3ccc4c(c3)OCO4)CC2)n1	-1%	2%	-1%	x	x	-1%
O=C(COc1ccc(Cl)cc1)Nc1ncc([N+](=O)[O-])s1	u	u	0.56µM*	4%	u	4.3µM*
CN(C)C(=O)c1cc(C(=O)c2ccc(F)cc2Cl)c[nH]1	13%	25%	u	x	x	u
COc1ccc(NC(=O)NC2COc3ccccc3C2)cc1Cl (configuration not stated)	x	x	x	x	x	-10%
COc1cc(/C=N/Nc2nc3ccccc3s2)ccc1OC(=O)c1ccccc1F	6.5µM*	u	24%	7%	u	u
CS(=O)(=O)Nc1cccc(-c2nccc(-n3ccnc3)n2)c1	x	x	x	-1%	13%	x
Cc1nc(COC(=O)c2cc(O)c3ccccc3c2O)cs1	0%	4%	-2%	-3%	-1%	5.4µM*
O=C(NCc1cccnc1)c1ccc(Cl)cc1[N+](=O)[O-]	3%	-8%	-2%	0%	u	3%
CCCc1nc2ccc(NC(C)=O)cc2c(=O)n1Cc1ccc(Cl)cc1	u	u	3.5µM*	9%	5%	u
CCCCOC(=O)Nc1ccc(N2CCCCC2)cc1	u	3.2µM*	2.2µM*	-1%	11µM*	3µM*
CCOc1ccc(OCc2ccc(C(=O)NN)o2)cc1	u	u	0.4µM*	x	x	u
CCCCN(CCCC)CC(O)COc1ccccc1Br (configuration not stated)	-3%	-16%	-5%	0%	-13%	2%
CCCn1c(C(O)c2ccc(OC)c(OC)c2)nc2ccccc21 (configuration not stated)	-4%	-5%	-4%	x	x	0%
